Source: paper PMC11574364

How the values were obtained:
Assay in all cases: protein domain microarray probed with biotinylated miRNA; Domain array: 20 mM Tris-HCl pH 7.4, 200 mM KCl, 0.2 mM EDTA, 0.05% NP40, 2 ug/ul heparin, overnight 4 C. ORF array: PBS pH 7.0 with RNase inhibitor, 100 ng RNA; high values mean tight binding
Conditions in all cases: ssRNA
RBMXL3 = RBMXL3 (Homo sapiens, UniProt Q8N7X1)
ROD1(3-4) = ROD1(3-4) (Homo sapiens, UniProt O95758)
PSPC1 = biological target: T1, PSPC1 (Homo sapiens, UniProt Q8WXF1)
T1 sequence: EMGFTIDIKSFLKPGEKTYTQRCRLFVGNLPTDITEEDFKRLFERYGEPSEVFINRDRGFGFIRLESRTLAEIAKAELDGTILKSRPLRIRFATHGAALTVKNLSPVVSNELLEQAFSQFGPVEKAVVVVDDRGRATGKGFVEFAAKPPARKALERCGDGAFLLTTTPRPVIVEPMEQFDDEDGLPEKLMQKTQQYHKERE

TDRD10 = biological target: T2, TDRD10 (Homo sapiens, UniProt Q5VZ19)
T2 sequence: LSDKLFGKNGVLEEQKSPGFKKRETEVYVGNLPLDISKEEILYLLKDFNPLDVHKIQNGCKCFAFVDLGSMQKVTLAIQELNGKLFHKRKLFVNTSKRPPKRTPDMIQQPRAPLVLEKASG

MASK-BP3 = biological target: T3, MASK-BP3 (Homo sapiens, UniProt Q8IWZ3)
T3 sequence: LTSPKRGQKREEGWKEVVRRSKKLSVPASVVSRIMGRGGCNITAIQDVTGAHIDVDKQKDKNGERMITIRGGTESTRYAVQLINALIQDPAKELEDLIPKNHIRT

TRA2A = biological target: T4, TRA2A (Homo sapiens, UniProt Q13595)
T4 sequence: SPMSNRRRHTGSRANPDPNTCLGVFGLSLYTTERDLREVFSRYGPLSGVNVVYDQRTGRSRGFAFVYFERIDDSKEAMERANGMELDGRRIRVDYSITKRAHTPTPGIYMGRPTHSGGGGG

SFRS7 = biological target: T5, SFRS7 (Homo sapiens, UniProt Q16629)
T5 sequence: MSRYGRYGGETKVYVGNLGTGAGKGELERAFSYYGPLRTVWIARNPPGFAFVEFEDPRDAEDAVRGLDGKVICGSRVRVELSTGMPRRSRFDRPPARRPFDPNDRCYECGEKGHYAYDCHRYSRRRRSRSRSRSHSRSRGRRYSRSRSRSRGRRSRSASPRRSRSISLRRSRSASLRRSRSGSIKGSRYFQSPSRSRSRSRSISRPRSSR

snRNP 70 = snRNP 70 (Homo sapiens, UniProt P08621)
Chain of snRNP 70 (P08621 80-205): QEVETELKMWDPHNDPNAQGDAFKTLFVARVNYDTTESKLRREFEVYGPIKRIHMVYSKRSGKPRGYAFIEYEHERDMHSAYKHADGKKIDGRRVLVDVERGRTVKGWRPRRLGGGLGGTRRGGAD

SRRP35 = SRRP35 (Homo sapiens, UniProt Q8WXF0)
Chain of SRRP35 (Q8WXF0 1-120): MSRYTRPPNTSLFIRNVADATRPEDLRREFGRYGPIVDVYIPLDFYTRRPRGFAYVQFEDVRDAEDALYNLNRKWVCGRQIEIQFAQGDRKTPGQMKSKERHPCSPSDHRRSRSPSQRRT

RDBP = RDBP (Homo sapiens, UniProt P18615)
Chain of RDBP (P18615 240-355): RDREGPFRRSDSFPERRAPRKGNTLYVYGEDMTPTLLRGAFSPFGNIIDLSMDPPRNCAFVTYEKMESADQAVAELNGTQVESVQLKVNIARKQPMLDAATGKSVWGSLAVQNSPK

Chain of ROD1(3-4) (O95758 340-552): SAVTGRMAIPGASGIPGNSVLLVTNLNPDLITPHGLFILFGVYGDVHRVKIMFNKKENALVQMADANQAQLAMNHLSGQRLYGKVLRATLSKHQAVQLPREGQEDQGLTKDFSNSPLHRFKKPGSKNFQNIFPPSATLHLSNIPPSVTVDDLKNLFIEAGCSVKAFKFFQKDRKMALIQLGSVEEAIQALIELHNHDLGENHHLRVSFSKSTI
Chain of RBMXL3 (Q8N7X1 1-110): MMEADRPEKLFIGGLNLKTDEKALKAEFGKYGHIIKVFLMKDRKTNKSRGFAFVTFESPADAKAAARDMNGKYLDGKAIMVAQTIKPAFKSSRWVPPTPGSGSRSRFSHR

| Sequence | binding signal (RBMXL3) [fluorescence intensity] | binding signal (ROD1(3-4)) [fluorescence intensity] | binding signal (PSPC1) [fluorescence intensity] | binding signal (TDRD10) [fluorescence intensity] | binding signal (MASK-BP3) [fluorescence intensity] | binding signal (TRA2A) [fluorescence intensity] | binding signal (SFRS7) [fluorescence intensity] | binding signal (snRNP 70) [fluorescence intensity] | binding signal (SRRP35) [fluorescence intensity] | binding signal (RDBP) [fluorescence intensity] |
| --- | --- | --- | --- | --- | --- | --- | --- | --- | --- | --- |
| AGAGGUAGUAGGUUGCAUAGUU | 1850 ± 54 | 331 ± 55.6 | 38.8 ± 3.2 | 85.7 ± 8.76 | 50.1 ± 3.32 | 230 ± 12.5 | 2902 ± 20.8 | 899.9 ± 8.8 | 735 ± 23.2 | 47.7 ± 4.8 |
| CAGUGCAAUGAUGAAAGGGCAU | 1130 ± 24.3 | 241 ± 7.52 | – | 33.1 ± 2.64 | 42.16 ± 0.219 | 126 ± 1.75 | 2185 ± 2.91 | 453 ± 34.9 | 882 ± 24.2 | 43.1 ± 3.73 |
| UGAGGUAGUAGGUUGUGUGGUU | 1280 ± 38.3 | 569 ± 20.9 | 84.7 ± 9.68 | 210 ± 41.3 | 131 ± 1.63 | 341 ± 41.5 | 1968 ± 10.4 | 1170 ± 58.7 | 643.6 ± 5.9 | 78.9 ± 4.14 |
| UGAGGUAGUAGGUUGUAUGGUU | 1320 ± 44.2 | 385 ± 82.6 | 26.1 ± 0.75 | 161 ± 58.1 | 71.6 ± 1.19 | 311 ± 4.77 | 2173 ± 16.3 | 1010 ± 40.3 | 570 ± 27.1 | 52.2 ± 3.22 |
| UGAGGUAGUAGGUUGUAUAGUU | 500 ± 52.7 | 92.7 ± 10.2 | – | – | 26.2 ± 1.21 | 25 ± 0.552 | 896.5 ± 2.67 | 179 ± 52.5 | 206 ± 15.3 | 25 ± 1.67 |
| UAGCUUAUCAGACUGAUGUUGA | 308 ± 16.9 | 94.4 ± 48.7 | – | – | – | – | 1190 ± 28.1 | 44 ± 10.4 | 54.02 ± 0.29 | 20.3 ± 0.262 |
